Compound activity: PubChem BioAssay, National Center for Advancing Translational Sciences (NCATS)
TRPV1 potentiator – enhances activation of the human vanilloid receptor TRPV1; Q8NER1; TRPV1-expressing cells, Fluo-8 calcium influx, capsaicin EC20 potentiation; potentiation, % at 8.33 µM; actives 0.02% (n = 320,000); in the data active = potentiation above about 80%; inconclusive = between about 30% and that limit
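Fluo-8 calcium influx in TRPV1-expressing cells, kinetic read (ex 480/em 520 nm). Compound added and read 3 min for agonist activity, followed by capsaicin at EC20 final and 2 min further read for enhancement.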
KCNH2 3.1 block – KCNH2 3.1 (human) potassium channel inhibition; U2OS KCNH2 3.1, thallium flux FluxOr; stronger effect = lower value; activity change, % (tested at about 1.8 µM); actives 0.95% (n = 340,000); AID 720553;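 active = maximum activity change below -70%; inconclusive = maximum activity change from -70% to -50%; inactive = maximum activity change above -50%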;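 also: thallium influx rate constant from kinetic fluorescence after stimulation buffer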
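Steps: virus added to U2OS suspension (4 h, RT, dark); medium with 10% FBS added, cells plated, 37 C overnight; FluxOr/Red40 loading buffer 45 min RT; stimulation buffer, 2 min kinetic read; rate constant normalized.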
hERG WT inh – KCNH2 (human, wildtype) channel inhibition. Q12809. U2OS, BacMam KCNH2, thallium flux FluxOr; stronger effect = lower value. activity change, % at 1.84 µM. actives 0.37% (n = 340,000);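 active = maximum activity change below -70%; inconclusive = maximum activity change between -70% and -50%; inactive = maximum activity change above -50%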
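U2OS cells were transduced with wild-type KCNH2 virus (2.03 x 10^8 / mL) for 4 h at room temperature, then cultured overnight at 37 C. Thallium flux was read with FluxOr dye. Rate constants were normalized to DMSO controls.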
ClpP mod – qHTS Assay for Activators of ClpP. ATP-dependent Clp protease proteolytic subunit (Bacillus subtilis (strain 168)), P80244. purified B. subtilis ClpP, FRET peptide cleavage, 20 min. Potency, µM (top dose mostly 57.5 µM). actives 1.9% (n = 340,000); active = well fitted falling curve with a large enough effect; inconclusive = small, poorly fitted or top-dose-only effect; inactive = no such curve, though single readings can be large or run the other way; also: the source files actives as falling curves though it sought activators and does not explain the sign; nearly all actives have a fitted effect of over 65% in size
Target sequence (P80244 whole entry, looked up): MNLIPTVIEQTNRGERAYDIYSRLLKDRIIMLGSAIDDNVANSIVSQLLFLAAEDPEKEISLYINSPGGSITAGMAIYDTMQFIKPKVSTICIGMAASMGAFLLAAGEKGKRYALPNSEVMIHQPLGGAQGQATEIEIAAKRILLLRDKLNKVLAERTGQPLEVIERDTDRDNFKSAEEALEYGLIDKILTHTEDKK
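Buffer: 100 mM Tris/HCl pH8, 100 mM KCl, 0.05% low protease BSA, 2.5% glycerol, 0.01% Tween-20. ClpP 10 microg/mL final; 20 min RT; delta FRET normalized to ADEP and DMSO controls.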
TRPV1 ag – human TRPV1 agonism | actives 0.19% (n = 320,000) | TRPV1-expressing cells, Fluo-8 calcium influx, agonist mode | activation, % at 8.33 µM | Q8NER1; in the data active = activation above about 80%; inconclusive = between about 30% and that limit
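Cells expressing TRPV1 were dye-loaded with Fluo-8 and read kinetically: 10 s baseline, 3 min after compound (agonist portion), then 2 min after EC20 capsaicin (allosteric enhancer portion). Calcium-bound dye fluorescence at 480/520 nm.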
p53 reactivator – restores transcriptional activity of mutant p53; actives 0.063% (n = 320,000); AID 504706; H1299 p53-A138V BP100-luciferase reporter, luminescence, 24 h; Potency, µM (doses to about 92.2 µM), actives largely listed as activators; active = well fitted activation curve with a large enough effect; inconclusive = small, poorly fitted or top-dose-only effect; inactive = no such curve, though single readings can be large or run the other way; also: nearly all actives have a fitted effect of over 45% in size
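p53-null H1299 cells stably carrying temperature-sensitive p53-A138V and a BP100-luciferase reporter were pinned with compounds (4-point, 1:5 series) and held 24 hrs at 37 deg C. Luminescence was read 10 min after detection reagent.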
Hits are given with their value; n = inactive; u = inconclusive; x = no result given; ! = not confirmed by another sample. The list is not random: actives were taken first. Their share in the collection is about 2.6%.

SMILES	TRPV1 potentiator	KCNH2 3.1 block	hERG WT inh	ClpP mod	TRPV1 ag	p53 reactivator
COc1ccc(C(=O)NC2CC2)cc1OC1CCN(Cc2cc(C)c(C)cc2C)CC1	n	-75	u	n	n	n
COc1cccc(CNC(=O)Cn2c(=O)n3nc(-c4cccc(F)c4)nc3c3ccccc32)c1	x	x	x	n	x	x
CC(C)c1ccc(-c2c(C#N)c(N)nc(SCC(=O)N3CCCCCC3)c2C#N)cc1	n	n	n	n	n	n
c1ccc(-c2n[nH]c3ccccc23)cc1	n	n	n	n	n	n
Cc1ccc(C(=O)N/C(=C\c2ccccc2)C(=O)NCc2ccncc2)cc1	n	n	n	x	n	n
Fc1ccc(-c2nc(-c3cccs3)[nH]c2-c2ccc(F)cc2)cc1	n	n	n	u	n	n
Cc1ccc(NC(=O)C2CCCN(C(=O)c3cnn(-c4ccccc4)c3-n3cccc3)C2)cc1 (configuration not stated)	x	x	x	n	x	x
O=C(CC1(c2ccc(Cl)cc2)C2CC3CC(C2)CC1C3)NCCO (configuration not stated)	n	n	n	12.6µM	n	n
Oc1ccc(Cl)cc1CNc1cnc2ccccc2c1	n	n	-224	n	n	n
CCc1ccc2[nH]c(=O)c(CN(Cc3ccccc3)Cc3nnnn3Cc3ccccc3)cc2c1	x	x	x	25µM	x	x
COc1ccccc1CCn1cnc2c3cc(C)ccc3n(C)c2c1=O	n	n	n	35µM	u	n
CCCOc1ncnc2c1[nH]c1ccccc12	n	n	n	14µM	u	u
CCC(=O)N1CCc2cc(Br)cc(S(=O)(=O)N3CCN(c4cccc(Cl)c4)CC3)c21	x	x	x	n	x	x
N/C(=N\c1nc2c(c(=O)[nH]1)CCC2)Nc1cccc2ccccc12	n	-78	n	n	n	n
O=C(Nc1ccc2nc(SCC(=O)N3CCc4ccccc43)sc2c1)c1ccccc1	x	x	x	8.91µM	x	x
Cc1ccc(C(=O)Nc2ccc(Br)cc2)cc1S(=O)(=O)N1CCOCC1	x	x	x	n	x	x
O=C(CSc1nc(=O)n(Cc2ccco2)c2c1CCC2)NCc1ccc(F)cc1	x	x	x	n	x	x
Cc1ccc(C(=O)N/C(=C/c2ccc(F)cc2)C(=O)NCc2ccncc2)cc1	n	-90	u	n	n	n
N#Cc1c(-c2ccccc2)cc(-c2ccccc2)nc1SCC(O)CS(=O)(=O)Cc1ccc(Cl)cc1 (configuration not stated)	x	x	x	10µM	x	x
O=C(Nc1nnc(-c2ccco2)s1)C1CC1	n	n	n	32µM	n	u
COCCNC(=S)N/N=C(\C)c1ccccc1OC	n	n	n	2.8µM	n	n
CC1(C)Cc2cccc(OCC(=O)OCC(=O)Nc3ccc(C(N)=O)cc3)c2O1	n	n	n	25µM	n	n
Cc1ccc(COC(=O)c2cc([N+](=O)[O-])ccc2N2CCOCC2)cc1	n	x	x	x	n	n
CC(=O)C1=C(c2ccc(Cl)c(Cl)c2)N(C(C)=O)n2cnnc2S1	x	x	x	n	x	x
CCCCN(CC)CCCNC(=O)c1cn(CC(C)C)c(=O)c2c1c1ccccc1n2C	n	n	n	20µM!	n	n
SMILES	TRPV1 potentiator	KCNH2 3.1 block	hERG WT inh	ClpP mod	TRPV1 ag	p53 reactivator
O=C(NCCCN1CCCC1=O)c1cccc(S(=O)(=O)N2CCN(c3ccccc3)CC2)c1	n	n	n	16µM	n	n
O=C(c1ccc(NS(=O)(=O)c2ccc3[nH]c(=O)[nH]c3c2)cc1)N1CCN(c2ccccc2O)CC1	n	-80	n	x	n	n
Cc1ccccc1C(=O)N(Cc1ccc(N(C)C)cc1)Cc1ccco1	x	x	x	n	x	x
CC1CCN(C(=O)CSc2nc3ccccc3nc2Cc2ccccc2)CC1	x	x	x	n	x	x
O=C(Nc1ccncc1NC(=O)c1cccc([N+](=O)[O-])c1)c1cccc([N+](=O)[O-])c1	n	n	n	x	n	n
Nc1ccc(O)cc1C(=O)OCC(=O)C12CC3CC(CC(C3)C1)C2	n	n	n	22µM	n	n
COC(=O)c1ccc(Cl)cc1NC(=O)N1CC=C(c2c[nH]c3ccccc23)CC1	x	x	x	28µM	x	x
CCOc1ccc2[nH]c(=O)c(CN(CCO)C(=O)c3ccc(Br)cc3)cc2c1	n	-140	n	32µM	n	n
O=c1[nH]cnc(O)c1C(c1ccc([N+](=O)[O-])cc1)c1c(O)nc[nH]c1=O	n	-180.8	n	n	n	n
COc1ccc2oc(-c3ccc(C)c(NC(=O)c4ccc(-c5ccccc5[N+](=O)[O-])o4)c3)nc2c1	x	x	x	n	x	x
CCOC(=O)N1CCN(c2ccc([N+](=O)[O-])cc2)CC1	n	n	n	n	u	n
COc1ccccc1CN1CCN(C2CCN(C(=O)NC(C)C)CC2)C(=O)C1=O	x	x	x	n	x	x
COc1cc(/C=C/c2ccc3ccccc3n2)cc(OC)c1OC	x	x	x	n	x	x
COC(=O)c1oc2nc(C)cc(C)c2c1N	n	n	n	28.2µM	n	n
Cc1ccc(C(=O)Oc2cc(-c3ccccc3)no2)cc1	n	n	n	n	n	n
O=C(c1cnsn1)N1CCC(CO)(Cc2ccc(Cl)cc2)CC1	n	n	n	x	n	n
COc1cc(/C=N\NC(=O)C2COc3ccccc3O2)cc(OC)c1O (configuration not stated)	n	n	n	n	87.7	n
CC(=O)c1cccc(NC(=O)CSc2nnc3ccc(-c4ccc(C)cc4)nn23)c1	x	x	x	n	x	x
CCCCCCCCC(=O)NC(NC(=S)N1CCOCC1)C(Cl)(Cl)Cl (configuration not stated)	n	n	n	n	82.8	n
COCCN1C(=O)c2ccccc2C1c1nnnn1Cc1ccccc1 (configuration not stated)	x	x	x	n	x	x
Cc1c(NC(=O)C(C)OC(=O)COc2cccc3c2OC(C)(C)C3)c(=O)n(-c2ccccc2)n1C (configuration not stated)	n	n	n	n	n	u
CN1CCN(CCCNC(=O)c2cn(C3CCCCC3)c(=O)c3c2c2ccccc2n3C)CC1	n	n	n	u	n	n
CCOP(=O)(OCC)C(Nc1ccccc1)c1ccco1 (configuration not stated)	n	-118	n	n	n	n
CCCCNc1nc2c(S(=O)(=O)c3ccc(C)c(C)c3)nnn2c2ccsc12	x	x	x	28µM	x	x
O=C(CSc1ncccc1-c1nc2ccccc2[nH]1)NCc1ccco1	n	n	n	14µM	n	u
SMILES	TRPV1 potentiator	KCNH2 3.1 block	hERG WT inh	ClpP mod	TRPV1 ag	p53 reactivator
O=[N+]([O-])c1ccc2c(c1)C=CC2	x	x	x	n	x	x
O=C(COC(=O)C12CC3CC(CC(O)(C3)C1)C2)NCCc1ccc(Cl)cc1	u	n	n	n	n	n
Cc1ccccc1OCC(=O)Nc1ccc(-c2nc3ncccc3o2)cc1	x	x	x	n	x	x
C/C=C(/C)C(=O)O[C@@H]1[C@H](OC(C)=O)c2c(ccc3ccc(=O)oc23)OC1(C)C	n	n	n	n	n	n
Cc1csc(NC(=O)Nc2cccc(Cl)c2)n1	n	n	n	n	n	28.2µM
COc1cccc2[nH]c3c(N4CCC(C)CC4)ncnc3c12	n	n	n	14.1µM	n	n
O=C1CCCc2c1cc(C(=O)NCc1ccco1)c(=O)n2-c1ccc(Cl)cc1	n	n	n	20µM	n	n
O=C(Nc1ccc(N2CCN(C(=O)c3ccccc3)CC2)cc1)c1ccc2c(c1)OCCO2	n	n	n	n	n	n
